Unmarked numbers belong to inactive results.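 How the source made its calls: active = MAPPIT score above the 99th percentile of random reference set scores in the same batch; inactive = at or below it.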

Common to all, as to assay: MAPPIT interaction score (arbitrary units); higher = stronger binary interaction signal, active = hit call of the paper
One test addresses CG14282. The following applies: MAPPIT configuration: N-C; pair source set: RRS.
The target in a further test is CG14563. Conditions: pair source set: RRS.
Another test deals with CG17162. Conditions: MAPPIT configuration: N-C; pair source set: screen_3.
Another test concerns the target Dlc90F. The following applies: MAPPIT configuration: N-N; pair source set: Lit-BS-16.
In a further test the target is CG14535. The following applies: MAPPIT configuration: N-N; pair source set: screen_2.
For another test, the target named is CG14464. The following applies: MAPPIT configuration: N-N; pair source set: RRS.
The next test concerns the target CG14190. Conditions: pair source set: RRS.
The next test has as its target CG42512. Conditions: pair source set: RRS.
The target of the next test is CG1416. Conditions: MAPPIT configuration: N-N; pair source set: DPIM.
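Further: HEK293T cells with Epo stimulation, STAT-responsive firefly luciferase reporter, fold induction versus unstimulated cells divided by the larger fold induction of two negative controls lacking either bait or prey.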

B1: Fkbp12 (protein)
chain: MGVQVVPIAPGDGSTYPKNGQKVTVHYTGTLDDGTKFDSSRDRNKPFKFTIGKGEVIRGWDEGVAQLSVGQRAKLICSPDYAYGSRGHPGVIPPNSTLTFDVELLKVE
For the molecule B1, in the test with CG14282, the MAPPIT interaction score was -0.281.

B2: Mettl2 (protein)
chain: MLTTSSSTMLGKYGWQILRRLASKSWEHTRQRKKPSGAGSRVLTDAREVFEFNAWDHVQWDEEQELAAKAAVAKNSTSKMEAEQKERFQTDAPKFWDSFYGIHDNRFFKDRHWLFTEFPELAPLAADSAVLQPRSIFELGCGVGNTILPLLQYSSEPQLKVFGCDFSARAIEILRSQRQFDEKRCEVFVMDATLDHWQVPFEENSQDIIVMIFVLSAIEPKKMQRVLDNCYRYLRPGGLLLFRDYGRYDLAQLRFKSGKCMEDNFYVRGDGTMVYFFTEEELRGMMTQAGLQEEQLIVDRRLQVNRCRGLKMYRVWIQTKFRKPL
For the molecule B2, the MAPPIT interaction score with CG14563 (MAPPIT configuration: N-C) is 0.238; with CG14563 (MAPPIT configuration: N-N), -0.0268; with CG17162, 1.73; in the test with Dlc90F, 0.581.

B3: Deaf1 (protein)
chain: MEQVDSSTELHLNRKDLAALAEDVVKEEVILESSSHHHHHHHHQLDTKVRMVTSSSNDNSGSGGASGGTSGAGGGNGGGGVVSVPVSLPIGSMITGTTFNVITPDQLPPHFKPMLCVDNNGYLSGSTVSMGNDLKTIVIQQQQTQPGGGGGGANNAGTNTTATNTIGLNHDGSGSNNSHDSLATLEHAAGGASGVGGGGGGTGGGSSGWSENPSTQHNEVFQIRCKTTCAELYRSKLGSGGRGRCVKYKDKWHTPSEFEHVCGRGSSKDWKRSIKYGGKSLQSLIDEGTLTPHATNCSCTVCCDDEAGESASGPVRLFTPYKRRKRNQTDLDMESGPKRKRNTHHSNNNNSNTNNNNTSGSGANNCVDVTAAVAAATASVVDENNMFLSEENITSKDEPWAALNDSLDTSTELVDQSQMGNTYERETFVVNINDGSSIAVLDTSQSMKNIEHVYCTMVKATNDFKRMLNDMKQSFERRIEVLQKERDAAVSAMRVQVHADIDDPNISGSLHGNEIISAKKCANCNREALAECSLCRKTPYCSEFCQRKDWNAHQVECTRNPQTTTQQVMLLIDDQS
Regarding B3, in the test with CG14535, the MAPPIT interaction score was 0.95.

B4: Cdk12 (protein)
chain: MHASSAAATALVEYSDVSSEDFSDQEAGDLDADAGKGAGNIKKPKPAPDNQFSKGRLDAKPDKEGYDNYRSRRAEDSSDPVAAGSRQTSSSEATNPREEPSQASNTSKDELWGREIYMSSDSIDTDELEAEMKRQKRKKQKKEKHKHKSKKKSKKRKKKRAKSYSSIDSMSDNDINALLDRRYTPPTAPSKSNERTVSAAPSSFTPHNLKESSSPATPPPVRRPNTNSNYYGESSLETANSALGSNLQVTVTNKQSISNRLRSPPPSSRSSGNGPRFGNSPRTPPPSHYSSSGGGGVGSGSVVRDSRSSRYVNSPHKEDVSAHHRSSHDHGYQGRYSGAGSSSHDTRKVKRLSPELDRYNHQPSTPPHKRRKFSDGREVGLGNFEHSRHHSGKYERYSRDRYSRRSSRSPSVQHSRSRQSPSGGLSSGSNAFRHGGSHKHKYGTTVSSTPSHTTRTSKRASGTGTSGDRYSRSPRTSSRYMESSPPSPVGASGSHHYHHRRSPRMRQRTRGDSRRRSPSSASSESSASRSRSPTSRDLKHKREEYIKKISETSLFAELVKDRHKRQKALKEIIERQEENSNSNSNGALTINDNSSSVDGNTPNAADGRSAPGSGTPAAASTTSNGLQALGSKPDLDLNNIPMPNKQNDSVVSNPASNADVPDSVAQLKQPLLVPPFSASKNNIKPKSLTSLPLPPGMNVLDLAGARSPSPGQKKESDEKNVTSSGSANKSVLNLPMPPVIPGSEELSGDDDVIDSPEDFDAPAVGTVHGHGGGPGTTRQRPVILNRRDSRNNVRDWGERCVDVFEMIAQIGEGTYGQVYKARDHHTNDMVALKKVRLEHEKEGFPITAVREIKILRQLNHRNIVNLHEIVTDKQDAVEFRKDKGSFYLVFEYMDHDLMGLLESGMVDFNEENNASIMKQLLDGLNYCHKKNFLHRDIKCSNILMNNRGKVKLADFGLARLYNADDRERPYTNKVITLWYRPPELLLGEERYGPSIDVWSCGCILGELFVKRPLFQANAEMAQLETISKICGSPVPAVWPNVIKLPLFHTLKQKKTHRRRLREDFEFMPAPALDLLDKMLDLDPDKRITAEDALRSPWLRKINPDEMPTPQLPTWQDCHELWSKKRRRQMREQQESLPPTVIASTKYQQHGATMVGDA
Take B4: the MAPPIT interaction score with CG14464 was 0.381.

B5: tut (protein)
chain: MDFESKYCTSQVNGTITITTRKVLDENLKSLLDEGKGELFLSCIPRNHSCSPRWIVEVASELGEVYIMRYKIDFSGNSRGYAYLQYINVDLKESAMQYLPMRFRQLCMCLRVEPSTNNRELVLKNVESSLRPWQVYQEMLKIHPFTIVRVYEYQLDQFFYIFEYRNNDSAASAHQRVRNSIRKFGEHAHISWLTAENILSRASGSFCFQREVSQNRTRRVPPRQKGCFKF
B5: the MAPPIT interaction score in the test with CG14190 (MAPPIT configuration: N-C) was 0.351; with CG14190 (MAPPIT configuration: N-N) it was -0.511; with CG42512 (MAPPIT configuration: N-C) it was -0.391; in the test with CG42512 (MAPPIT configuration: N-N), 0.0427.

B6: M6 (protein)
chain: MSKVKNLLAKMLQRFGKNSSQADSQRYDSLEEIAQNQANERMLRATQVGLEEHLVICLETEAGSFYWHSQ
As for B6, the MAPPIT interaction score in the test with CG1416 is -0.155.
